Test [1] concerns Wnt5a (protein binding on small-molecule microarray). Put plainly: small molecules binding Wnt5a protein – biophysical, small-molecule microarray, 635/667 nm fluorescence, primary screen (AID 1142).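 Note: fluorescence read at 667 nm with signal to noise per printed feature.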 The settings on record: 635 nm fluorescence, higher = more signal.
Test [2] can be described thus: ATP-based viability of Huh7 replicon cells – cell-based, CellTiter-Glo luminescence, basal, 48 h, cytotoxicity control for HCV replication inhibitor project, primary screen (AID 1143).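 Note: Huh7 hepatoma cells carrying a hepatitis C replication reporter with no stimulus; test concentration not given here.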 The following applies: higher = more signal, called active from +8 up or from −8 down. (In antiviral work, replicon cells carry a viral genome segment that copies itself.)
Test [3] is described as follows: Pseudomonas biofilm growth suppression – PAO1 strain, BacTiter-Glo luminescence, LB-PBS, primary screen (AID 1144). The following applies: P. aeruginosa PAO1 biofilm, 12 h, higher = more signal.
Test [4] in a line: basal CRE-LacZ reporter activity in PC12 – cell-based, unstimulated, primary screen (AID 1145). The settings on record: no forskolin, luminescence, 4.5 h, higher = more signal, called active from +8 up or from −8 down.
Test [5] can be described thus: forskolin-driven CRE-LacZ activity in PC12 – cell-based, CRE-LacZ reporter, forskolin-stimulated, primary screen (AID 1146).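 Note: PC12 cells with 6xCRE LacZ reporter stimulated by forskolin 10 µM; beta-galactosidase reporter signal reflecting CREB driven transcription.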 The following applies: luminescence, 4.5 h, higher = more signal, called active from +8 up or from −8 down.
Test [6] addresses Streptavidin (Streptomyces avidinii) (UniProt P22629). Kind of test: compounds binding control protein streptavidin – biophysical, small-molecule microarray, 635/667 nm fluorescence, artefact control for SMM compound annotation, primary screen (AID 1147).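 Note: signal reflects streptavidin binding to arrayed compounds as a control protein.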 The settings on record: higher = more signal.
A short description of test [7]: probe aInhba binding on compound microarray – biochemical, small-molecule microarray, 635/667 nm fluorescence, primary screen (AID 1148).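 Note: score merges 667nm spot fluorescence with signal-to-noise for antibody binding to printed compounds.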 The settings on record: higher = more signal.
For test [8], the target named is Torsin-1A (Homo sapiens) (UniProt O14656). Put plainly: TOR1A wild-type binding on microarray – cell lysate, small-molecule microarray, lysate, 635/667 nm, primary screen (AID 1149). The following applies: COS7 hTOR1A-WT lysate, 635 nm fluorescence, higher = more signal.
The target is the same in test [9]. Put plainly: torsin A mutant lysate binding on microarrays – cell lysate, small-molecule microarray, COS7 lysate, 635/667 nm fluorescence, primary screen (AID 1150).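 Note: score pools 667 nm emission and signal to noise measuring lysate protein binding.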 The following applies: COS7 hTOR1A mutant lysate, 635 nm fluorescence, higher = more signal.
Test [10] deals with Sonic hedgehog protein (Shh). Put plainly: Sonic hedgehog microarray binding compounds – biochemical, small-molecule microarray, 635/667 nm fluorescence, primary screen (AID 1151).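 Note: Shh protein binding to compounds spotted on small-molecule microarray slides; score combines spot fluorescence intensity with signal-to-noise across triplicate slides.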 The settings on record: 635 nm fluorescence, higher = more signal.

The source made the active and inactive calls. Unless noted, the rule behind the calls is not given here.

Chain of Torsin-1A (Homo sapiens) (O14656 whole entry, looked up): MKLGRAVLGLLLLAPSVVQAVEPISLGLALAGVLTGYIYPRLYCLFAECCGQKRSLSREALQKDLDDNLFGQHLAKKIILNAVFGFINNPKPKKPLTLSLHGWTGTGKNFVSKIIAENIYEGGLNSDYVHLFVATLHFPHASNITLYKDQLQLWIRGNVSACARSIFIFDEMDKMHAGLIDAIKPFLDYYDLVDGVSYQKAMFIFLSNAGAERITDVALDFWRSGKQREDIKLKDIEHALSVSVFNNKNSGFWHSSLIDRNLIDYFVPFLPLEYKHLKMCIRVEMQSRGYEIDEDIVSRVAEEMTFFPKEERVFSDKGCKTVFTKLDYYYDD
Chain of Streptavidin (Streptomyces avidinii) (P22629 whole entry, looked up): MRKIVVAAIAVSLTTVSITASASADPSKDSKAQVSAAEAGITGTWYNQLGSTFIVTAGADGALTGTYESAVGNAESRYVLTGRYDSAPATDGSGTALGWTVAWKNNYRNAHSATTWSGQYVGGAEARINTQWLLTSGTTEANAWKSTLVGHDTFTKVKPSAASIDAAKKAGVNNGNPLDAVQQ

With `Cc1cc(C)c(C(O)C2C=CC3C(=O)N(C)C(=O)C3N2Nc2ccccc2)c(C)c1` (stereo not given), the composite z-score in test [1] is 0.701; in test [6], 0.66; in test [7], 1.55; with Torsin-1A (Homo sapiens) [8] it was 0.405; with Torsin-1A (Homo sapiens) [9], 0.738; in [10] it was -0.0207. Also, the z-score is 1.06 (inactive) in test [2], 0.3 (inactive) in [3], 0.246 (inactive) in [4] and -0.354 (inactive) in test [5].
As for `N#Cc1ccc(NN2C(C(O)c3cccs3)C=CC3C(=O)N(c4ccccc4)C(=O)C32)cc1` (stereo not given), the composite z-score was 0.128 in test [1]; 0.943 in [6]; 0.109 in test [7]; 0.733 in the test with Torsin-1A (Homo sapiens) [8]; 0.812 in the test with Torsin-1A (Homo sapiens) [9]; -0.318 in test [10]. Also, the z-score in [2] was -0.0331 (inactive); in test [3], -1.34 (inactive); in test [4], -0.329 (inactive); in [5], -0.224 (inactive).
On to `O=C1C2C=CC(C(O)c3ccc(-c4ccccc4)s3)N(n3cnnc3)C2C(=O)N1Cc1ccccc1` (stereo not given), for which the composite z-score in test [1] was -0.18; in [6], -0.116; in [7] it was -0.0087; with Torsin-1A (Homo sapiens) [8] it was -0.412; in the test with Torsin-1A (Homo sapiens) [9], -0.468; in test [10], -0.683. For the same molecule, the z-score was -0.291 (inactive) in test [2], -0.669 (inactive) in test [3], 0.481 (inactive) in test [4] and 0.288 (inactive) in test [5].
As for `CC(=O)C1=CCC(c2ccccc2)N(S(=O)(=O)c2ccc(C)cc2)C1` (stereo not given), the composite z-score in test [1] is -0.004; in test [6], 1.69; in test [7], -0.0087; with Torsin-1A (Homo sapiens) [8] it was 0.911; with Torsin-1A (Homo sapiens) [9], 1.55; in [10], -0.194. Besides, the z-score in [2] was -1.06 (inactive); in test [3], -0.65 (inactive); in test [4], -0.116 (inactive); in test [5], 0.151 (inactive).
In the case of `CCCN1C(=O)[C@@]2(CCC(=O)OC(C)(C)C)N=C(c3ccc(OCCCO)cc3)O[C@H]2c2ccccc21`, the composite z-score in test [1] was 0.399; in test [6], 0.0808; in test [7], 0.0319; with Torsin-1A (Homo sapiens) [8] it was -0.0821; with Torsin-1A (Homo sapiens) [9] it was 0.408; in test [10], 1.5. For the same molecule, the z-score was -4.47 (inactive) in [2], -1.36 (inactive) in test [3], 1.46 (inactive) in [4] and -1.6 (inactive) in test [5].
Consider `COC(=O)[C@@]1(Cc2ccccc2)[C@H]2c3cc(C(=O)N4CCCC4)n(Cc4ccc(C)o4)c3C[C@H]2CN1C(=O)c1ccccc1`, for which the composite z-score is -0.135 in test [1]; 1.15 in test [6]; 0.181 in [7]; 0.0769 with Torsin-1A (Homo sapiens) [8]; 0.537 in the test with Torsin-1A (Homo sapiens) [9]; -0.21 in test [10]. Further, the z-score in test [2] is -2.17 (inactive); in test [3], -0.544 (inactive); in test [4] it was 0.962 (inactive); in [5], 1.16 (inactive).
`CC(C)C(O)C1C=CC2C(=O)N(c3ccccc3)C(=O)C2N1Nc1ccc(C#N)cc1` (stereo not given): the composite z-score was 0.612 in test [1]; 0.761 in [6]; 0.388 in test [7]; -0.0618 with Torsin-1A (Homo sapiens) [8]; 0.719 with Torsin-1A (Homo sapiens) [9]; 0.0011 in test [10]. For the same molecule, the z-score in test [2] is 0.388 (inactive); in [3] it was -0.783 (inactive); in [4], 0.629 (inactive); in [5] it was 0.813 (inactive).
Turning to `C=C(CCCC)/C(=C/C[C@H](OC(C)=O)c1ccc(CO)o1)c1cnc2ccccc2c1`, the composite z-score came to 0.465 in test [1]; 1.25 in test [6]; 0.0278 in test [7]; 0.749 in the test with Torsin-1A (Homo sapiens) [8]; 1.08 in the test with Torsin-1A (Homo sapiens) [9]; 1.89 in test [10]. For the same molecule, the z-score was 0.665 (inactive) in [2], -1.22 (inactive) in test [3], 0.0563 (inactive) in [4] and 1.65 (inactive) in test [5].
Consider `C=CCNC(=O)[C@H]1[C@@H]2C(=O)O[C@@H](c3ccccc3)[C@@H](c3ccccc3)N2[C@@H](c2ccc(O)cc2)[C@]12C(=O)N(C(=O)OCCOC)c1ccc(C#CCCO)cc12`, for which the composite z-score in test [1] was 0.317; in test [6], -0.0841; in test [7], -0.0954; in the test with Torsin-1A (Homo sapiens) [8] it was 0.846; with Torsin-1A (Homo sapiens) [9], 0.432; in test [10] it was 1.08. The z-score in [2] was -0.185 (inactive); in test [3], -0.176 (inactive); in [4] it was -0.141 (inactive); in test [5], 0.567 (inactive).
Consider `COc1ccc([Si](C)(C)[C@@H]2[C@@H](CC(=O)N(CCO)Cc3ccccc3)O[C@]3(C(=O)N(C)c4ccccc43)[C@H]2C)cc1`, for which the composite z-score in test [1] was 0.205; in test [6] it was 0.92; in [7] it was 0.218; in the test with Torsin-1A (Homo sapiens) [8] it was 0.089; in the test with Torsin-1A (Homo sapiens) [9], 0.152; in test [10], 1.74. Also, the z-score in test [2] was -4.28 (inactive); in [3], -0.054 (inactive); in test [4], 11.9 (active); in [5], 1.37 (inactive).
Consider `CC(C)CNC(=O)[C@@]1(c2ccc([N+](=O)[O-])cc2)CC(=O)N(CC23CC4CC(CC(C4)C2)C3)[C@@H]1c1ccc(CO)cc1I`, for which the composite z-score stood at 0.777 in [1]; 0.574 in [6]; 0.11 in test [7]; 0.283 in the test with Torsin-1A (Homo sapiens) [8]; 0.578 with Torsin-1A (Homo sapiens) [9]; 2.02 in test [10]. Besides, the z-score is -4.95 (inactive) in test [2], -0.266 (inactive) in test [3], 0.145 (inactive) in [4] and 1.07 (inactive) in test [5].
As for `COCCOC(=O)N1C(=O)[C@@]2(c3cc(C#CCNC(N)=O)ccc31)[C@H](c1ccc(O)cc1)N1[C@H](c3ccccc3)[C@H](c3ccccc3)OC(=O)[C@H]1[C@@H]2C(=O)Nc1nc2ccccc2s1`, the composite z-score in test [1] was 0.327; in test [6], 0.454; in [7], -0.102; with Torsin-1A (Homo sapiens) [8], 0.518; with Torsin-1A (Homo sapiens) [9], 0.587; in test [10] it was 1.34. Further, the z-score was -2.61 (inactive) in test [2], -2.43 (inactive) in test [3], -0.463 (inactive) in [4] and -1.5 (inactive) in test [5].
On to `COC(=O)c1ccc(C(O)C2C=CC3C(=O)N(C)C(=O)C3N2NC(=O)OC(C)(C)C)o1` (stereo not given), for which the composite z-score is 0.565 in [1]; 0.367 in test [6]; -0.128 in test [7]; 0.649 with Torsin-1A (Homo sapiens) [8]; 1.5 with Torsin-1A (Homo sapiens) [9]; 0.112 in test [10]. Also, the z-score is 0.534 (inactive) in [2], 0.212 (inactive) in [3], 1 (inactive) in test [4] and 0.323 (inactive) in test [5].
On to `N#Cc1ccc(NN2C(C(O)C3CCCCC3)C=CC3C(=O)N(c4ccccc4)C(=O)C32)cc1` (stereo not given), for which the composite z-score in test [1] was 0.4; in test [6] it was 1.75; in test [7], 0.134; with Torsin-1A (Homo sapiens) [8], 0.439; with Torsin-1A (Homo sapiens) [9] it was 0.361; in test [10] it was -0.81. Besides, the z-score in test [2] is 0.124 (inactive); in test [3], -0.984 (inactive); in [4], 0.808 (inactive); in test [5] it was 1.47 (inactive).
For `[N-]=[N+]=NCc1ccccc1[C@@H]1OC(c2ccc(OCCCO)cc2)=N[C@]1(Cc1ccccc1)C(=O)N1CCCCC1`, the composite z-score is 0.663 in test [1]; 0.466 in [6]; 0.288 in [7]; -0.451 with Torsin-1A (Homo sapiens) [8]; -0.271 in the test with Torsin-1A (Homo sapiens) [9]; 0.0721 in test [10]. In addition, the z-score in [2] was -3.77 (inactive); in [3], -0.641 (inactive); in [4], 1.56 (inactive); in test [5], -0.546 (inactive).

The record behind these values is PubChem BioAssay.
